Results filed as inconclusive are left out. Activity calls are given as the source filed them.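 How the source made its calls, unless noted: active means viability increase at or above a cutoff of the median across tested compounds plus 3 SD (cut at about 8.5% in these data, passing the limit was not always enough); inconclusive means some gains above the cutoff, reason not given; inactive means the rest.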

The first assay in a line: doxorubicin toxicity protection in MRP-1 cells – H69AR cells, CellTiter-Glo, duplicate, MRP-1 activator project, pilot screen (AID 807).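 Further: compound pretreatment 18-22 h then 72 h combined with doxorubicin; 0% = doxorubicin alone and 100% = vehicle without doxorubicin.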 As to conditions: H69AR viability with doxorubicin, CellTiter-Glo luminescence; at 10 µM; active compounds read high. Background: ATP-based viability assays read luminescence as a measure of living cells.
Take `CCCCOC(=O)Nc1nc(CC(=O)OCC)cs1`: the viability increase is 1.05% (inactive).
In the case of `N#Cc1nc(COc2ccc(Br)cc2)oc1N1CCCCCC1`, the viability increase is 4.39% (inactive).
Same read-out and setting: under `COc1ccc(-c2cc(C(F)(F)F)n3nc(C(=O)N4CCCC4)cc3n2)cc1` stands -3.39% (inactive).
On the same count and under the same terms, then `CC(=O)Nc1ccc(NC(=O)C2CC(=O)N(c3cccc(C)c3C)C2)cc1` (stereo not given), with -1.32% (inactive); and `COCCNC(=O)CN(c1ccccc1OC)S(C)(=O)=O`, with 0.7% (inactive); and `O=C(COC(=O)C1(c2ccccc2F)CCCC1)N1CCN(C(=O)c2ccco2)CC1`, with -2.48% (inactive).
The same measure, in the same setting: then `COC(=O)c1ccc(N2CCOCC2)c(NC(=O)Nc2cccc(OC)c2)c1`, with -5.3% (inactive); and `Cc1cc(C(F)(F)F)nc(NCc2ccc(F)cc2)n1`, with -1.57% (inactive).
For the molecule `O=C(CCCc1ccccc1)NCc1cn2ccsc2n1`, the viability increase is 0.97% (inactive).
On the same count and under the same terms, under `O=C(CSc1nc(-c2ccco2)cc(C(F)(F)F)n1)N1CCN(Cc2ccccc2)CC1` stands -4.54% (inactive); under `Cc1ccsc1-c1nc(CSCC(=O)N2CCN(c3ccccc3)CC2)c(C)o1`, -3.18% (inactive).
Consider `CCn1c(SCc2nc(-c3ccccc3)no2)nc2ccccc21`, for which the viability increase was 1.73% (inactive).
For the molecule `COCCn1c(SCC(N)=O)nc2c(c1=O)SC(C)C2` (stereo not given), the viability increase is 0.08% (inactive).
On to `CSC1=NCCN1C(=O)COc1ccc2ccccc2c1`, for which the viability increase is 0.69% (inactive).
The same measure, in the same setting: then `O=C(CC1Sc2ccccc2NC1=O)Nc1cccc(C(=O)O)c1` (stereo not given), with -0.43% (inactive); and `O=C(c1ccncc1)N1CCN(C(=O)c2cccc3ccccc23)CC1`, with -2.73% (inactive); and `COc1ccc(C)cc1NC(=O)c1ccoc1C`, with 0.93% (inactive).
On to `CCOC(=O)Cn1c(CN2CC(C)OC(C)C2)nc2c1c(=O)n(C)c(=O)n2C` (stereo not given), for which the viability increase was 0.25% (inactive).
As to `COc1ccc(OC)c(-n2c(SCC(=O)Nc3cc(C)on3)nnc2-c2c[nH]c3ccccc23)c1`, the viability increase is -2.74% (inactive).
On to `COc1ccc(CCNC(=O)c2cc3ccccn3n2)c(OC)c1OC`, for which the viability increase was -0.02% (inactive).
As for `O=C(OCn1nnc2ccccc2c1=O)c1cccs1`, the viability increase is -0.21% (inactive).
Regarding `O=C(NCc1cn2ccsc2n1)c1cccs1`, the viability increase was -2.88% (inactive).
Same read-out and setting: then `CCOc1ccc(OCC)c(NC(=O)C2CCCN2S(=O)(=O)c2cccc3cccnc23)c1` (stereo not given), with -3.84% (inactive); and `CCOCCn1c(SCCc2ccccc2)nc2c1c(=O)[nH]c(=O)n2C`, with -1.92% (inactive).
Still for that read-out and setting: under `Cc1ccc(S(=O)(=O)Cc2ccc(C(=O)N3CCN(c4ccccn4)CC3)o2)cc1` stands -4.22% (inactive); under `CCC(C)(C(=O)NC1CCCCC1)N(Cc1ccco1)C(=O)CNC(=O)c1ccccc1` (stereo not given), -3.39% (inactive).
Same read-out and setting: then `CCC(C)Sc1nc2c([nH]c3ccccc32)c(=O)n1C` (stereo not given), with -4.85% (inactive).
Consider `Cc1onc(-c2ccccc2Cl)c1C(=O)Nc1ccc(OCC(=O)N2CCOCC2)cc1`, for which the viability increase was -2.3% (inactive).
Still for that read-out and setting: then `COCCn1c(SCC(=O)Nc2ccccc2)nc2c1c(=O)[nH]c(=O)n2C`, with 1.21% (inactive); and `Cc1cccc(OCC2=N/C(=C\N(C)C)C(=O)O2)c1`, with -0.64% (inactive); and `Cc1[nH]c2ccccc2c1CCC(N)=O`, with -1.34% (inactive).
Still for that read-out and setting: then `CCCc1nc(N2CCN(C)CC2)c2sc(=S)n(-c3ccccc3)c2n1`, with -2.47% (inactive); and `CCCc1nc(N)nc2c1C(=O)CC(C)(C)C2`, with -1.08% (inactive); and `COc1ccccc1CC(=O)N1CCN(c2cccc(C(F)(F)F)c2)CC1`, with 1.84% (inactive).
Still for that read-out and setting: under `O=C(CCC(=O)OCCCC(F)(F)C(F)(F)F)Nc1ccccc1` stands 1.41% (inactive); under `CCN1CCN(C(=O)CSCc2nc(-c3ccc(OC)c(OC)c3)oc2C)CC1`, -1.52% (inactive); under `COc1ccc(S(=O)(=O)n2cnc3cc(C)c(C)cc32)cc1`, -1.56% (inactive).
Consider `Cc1cccc(C(=O)N2CCN(Cc3ccc4c(c3)OCO4)CC2)c1`, for which the viability increase was -1.3% (inactive).
With `O=C(NCCCNC(=O)c1cccs1)c1cccs1`, the viability increase is 0% (inactive).
The same measure, in the same setting: then `Cn1c(NC(=O)CC2CCCCC2)cc(=O)n(C)c1=O`, with -0.04% (inactive).

The nature of the next assay: viability of HCT116 without oncogenic beta-catenin – human colon tumor cells, pilot screen (AID 823;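 active means cell viability at or below a set limit in both duplicate runs, the limit being the all-compound median minus 4 SD, cut at about 23% in these data, passing the limit was not always enough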;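 further: 0% = wells killed by 20 µM Hyamine and 100% = untreated DMSO cell wells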). The conditions noted are these: HCT116 beta-catenin knockout viability, CellTiter-Glo, 60 h; at 10 µM; active compounds read low.
Broadly, the viability is a read-out of living cells in per cent, often relative to untreated cells. `CCCCOC(=O)Nc1nc(CC(=O)OCC)cs1`: the viability was 92.2% (inactive).
Still for that read-out and setting: under `N#Cc1nc(COc2ccc(Br)cc2)oc1N1CCCCCC1` stands 62.4% (inactive).
`COc1ccc(-c2cc(C(F)(F)F)n3nc(C(=O)N4CCCC4)cc3n2)cc1`: the viability is 93.9% (inactive).
On the same count and under the same terms, under `CC(=O)Nc1ccc(NC(=O)C2CC(=O)N(c3cccc(C)c3C)C2)cc1` (stereo not given) stands 93.8% (inactive); under `COCCNC(=O)CN(c1ccccc1OC)S(C)(=O)=O`, 101% (inactive).
The same measure, in the same setting: then `O=C(COC(=O)C1(c2ccccc2F)CCCC1)N1CCN(C(=O)c2ccco2)CC1`, with 87.3% (inactive); and `COC(=O)c1ccc(N2CCOCC2)c(NC(=O)Nc2cccc(OC)c2)c1`, with 84.4% (inactive); and `Cc1cc(C(F)(F)F)nc(NCc2ccc(F)cc2)n1`, with 90.5% (inactive).
Still for that read-out and setting: under `O=C(CCCc1ccccc1)NCc1cn2ccsc2n1` stands 103% (inactive); under `O=C(CSc1nc(-c2ccco2)cc(C(F)(F)F)n1)N1CCN(Cc2ccccc2)CC1`, 86.8% (inactive).
For `Cc1ccsc1-c1nc(CSCC(=O)N2CCN(c3ccccc3)CC2)c(C)o1`, the viability was 61.6% (inactive).
Same read-out and setting: then `CCn1c(SCc2nc(-c3ccccc3)no2)nc2ccccc21`, with 93.1% (inactive).
The same measure, in the same setting: under `COCCn1c(SCC(N)=O)nc2c(c1=O)SC(C)C2` (stereo not given) stands 99.4% (inactive); under `CSC1=NCCN1C(=O)COc1ccc2ccccc2c1`, 98.9% (inactive); under `O=C(CC1Sc2ccccc2NC1=O)Nc1cccc(C(=O)O)c1` (stereo not given), 101% (inactive).
Still for that read-out and setting: under `O=C(c1ccncc1)N1CCN(C(=O)c2cccc3ccccc23)CC1` stands 101% (inactive); under `COc1ccc(C)cc1NC(=O)c1ccoc1C`, 99.5% (inactive).
In the case of `CCOC(=O)Cn1c(CN2CC(C)OC(C)C2)nc2c1c(=O)n(C)c(=O)n2C` (stereo not given), the viability is 95.2% (inactive).
For the molecule `COc1ccc(OC)c(-n2c(SCC(=O)Nc3cc(C)on3)nnc2-c2c[nH]c3ccccc23)c1`, the viability is 79.2% (inactive).
For the molecule `COc1ccc(CCNC(=O)c2cc3ccccn3n2)c(OC)c1OC`, the viability was 112% (inactive).
As for `O=C(OCn1nnc2ccccc2c1=O)c1cccs1`, the viability is 103% (inactive).
Same read-out and setting: then `O=C(NCc1cn2ccsc2n1)c1cccs1`, with 95.1% (inactive); and `CCOc1ccc(OCC)c(NC(=O)C2CCCN2S(=O)(=O)c2cccc3cccnc23)c1` (stereo not given), with 69.8% (inactive); and `CCOCCn1c(SCCc2ccccc2)nc2c1c(=O)[nH]c(=O)n2C`, with 98.8% (inactive).
Same read-out and setting: under `Cc1ccc(S(=O)(=O)Cc2ccc(C(=O)N3CCN(c4ccccn4)CC3)o2)cc1` stands 87.1% (inactive); under `CCC(C)(C(=O)NC1CCCCC1)N(Cc1ccco1)C(=O)CNC(=O)c1ccccc1` (stereo not given), 83.5% (inactive); under `CCC(C)Sc1nc2c([nH]c3ccccc32)c(=O)n1C` (stereo not given), 72.4% (inactive).
Still for that read-out and setting: then `Cc1onc(-c2ccccc2Cl)c1C(=O)Nc1ccc(OCC(=O)N2CCOCC2)cc1`, with 104% (inactive); and `COCCn1c(SCC(=O)Nc2ccccc2)nc2c1c(=O)[nH]c(=O)n2C`, with 102% (inactive).
For the molecule `Cc1cccc(OCC2=N/C(=C\N(C)C)C(=O)O2)c1`, the viability was 97.2% (inactive).
As for `Cc1[nH]c2ccccc2c1CCC(N)=O`, the viability was 101% (inactive).
Same read-out and setting: under `CCCc1nc(N2CCN(C)CC2)c2sc(=S)n(-c3ccccc3)c2n1` stands 83.8% (inactive); under `CCCc1nc(N)nc2c1C(=O)CC(C)(C)C2`, 89.4% (inactive); under `COc1ccccc1CC(=O)N1CCN(c2cccc(C(F)(F)F)c2)CC1`, 39.9% (inactive).
As for `O=C(CCC(=O)OCCCC(F)(F)C(F)(F)F)Nc1ccccc1`, the viability is 100% (inactive).
The same measure, in the same setting: under `CCN1CCN(C(=O)CSCc2nc(-c3ccc(OC)c(OC)c3)oc2C)CC1` stands 101% (inactive); under `COc1ccc(S(=O)(=O)n2cnc3cc(C)c(C)cc32)cc1`, 90.9% (inactive); under `Cc1cccc(C(=O)N2CCN(Cc3ccc4c(c3)OCO4)CC2)c1`, 111% (inactive).
Regarding `O=C(NCCCNC(=O)c1cccs1)c1cccs1`, the viability is 96.6% (inactive).
With `Cn1c(NC(=O)CC2CCCCC2)cc(=O)n(C)c1=O`, the viability was 93.3% (inactive).

For the origin of these results see PubChem BioAssay.
